Compound activity as filed in PubChem BioAssay.
PI5P4Ka inh = inhibitors of human PI5P4K alpha; 330,000 compounds, 1.2% hits; max response, %; PI5P4Kalpha enzyme, ADP-Glo luminescence, 60 min; stronger effect = lower value; active = max response of -50% or lower; inconclusive = between -30% and -50%; inactive = -30% or higher; also: value at the top dose of about 77 µM; % is scaled to controls: 0 for no effect and ±100 for the full control effect
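Quantitative HTS of the MLSMR library against PI5P4Kalpha with substrate. ATP added last at 5 microM final; room temperature, 60 minutes. Remaining ATP depleted, ADP converted and read as luminescence.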
POLB inh = inhibitors of human DNA polymerase beta. Pol beta primer extension/strand displacement, fluorescence kinetic. P06746. 340,000 compounds, 1.3% hits. AID 485314. Potency, µM (series often up to 114 µM), for inactives: top-dose activity change, negative = inhibition, actives largely listed as inhibitors; also: potency is read from the fitted curve at half-maximal effect; % is scaled to controls: 0 for no effect and ±100 for the full control effect
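Kinetic readout of DNA synthesis with strand displacement by Pol beta. Compound and 10 nM enzyme sit 15 min at room temperature; 50 nM substrate starts the reaction, read immediately and at 10 min.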
Pol kappa inh = blocks human DNA polymerase kappa activity | purified Pol kappa, fluorescent DNA synthesis assay, 10 min | Potency, µM (series often up to 107 µM), for the others: top-dose activity, negative = inhibition, hits mostly inhibitors | 400,000 compounds, 0.53% hits | AID 588579; also: potency is read from the fitted curve at half-maximal effect; % is scaled to controls: 0 for no effect and ±100 for the full control effect
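10 nM Pol kappa preincubated 15 min at room temperature with compounds, then reaction started with substrate at 50 nM final. Fluorescence read kinetically at 0 and 10 min; buffer-only wells served as negative control.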
FEN1 inh = inhibitors of human flap endonuclease 1 | P39748 | Recombinant FEN1 flap cleavage, fluorescence, 15 min | Potency, µM (highest dose often 114 µM), for the others: at the highest dose activity change, negative = inhibition, most hits filed as inhibitors | 390,000 compounds, 0.35% hits | AID 588795; also: potency is read from the fitted curve at half-maximal effect; % is scaled to controls: 0 for no effect and ±100 for the full control effect; nearly all actives have a fitted effect of over 65% in size
Target sequence (P39748 whole entry, looked up): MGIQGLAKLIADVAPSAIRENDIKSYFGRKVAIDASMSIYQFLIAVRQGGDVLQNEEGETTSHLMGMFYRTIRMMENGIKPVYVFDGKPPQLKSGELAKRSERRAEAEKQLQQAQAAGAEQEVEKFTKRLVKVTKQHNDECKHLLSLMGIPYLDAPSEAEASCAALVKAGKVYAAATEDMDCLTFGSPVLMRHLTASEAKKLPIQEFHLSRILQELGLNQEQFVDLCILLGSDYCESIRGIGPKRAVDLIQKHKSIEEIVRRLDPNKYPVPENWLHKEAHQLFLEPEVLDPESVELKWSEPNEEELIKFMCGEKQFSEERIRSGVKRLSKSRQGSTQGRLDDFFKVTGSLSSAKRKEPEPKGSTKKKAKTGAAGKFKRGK
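With each library titrated from low to high concentration, compounds met 10 nM FEN1 for 15 min at room temperature before 50 nM substrate was added; readings at 0 and 15 min fed four-parameter Hill curve fits.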
POLH inh = blocks human DNA polymerase eta activity; AID 588591; 390,000 compounds, 1.2% hits; Q9Y253; Potency, µM (highest dose often 114 µM), without a hit: at the top dose activity change, negative = inhibition, most hits filed as inhibitors; recombinant Pol eta, fluorescent DNA replication assay; also: potency is read from the fitted curve at half-maximal effect; % is scaled to controls: 0 for no effect and ±100 for the full control effect
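Fluorescent replication assay: 50 nM final substrate added after a 15 min room-temperature compound preincubation with 10 nM enzyme. Signal taken at 0 min and again at 10 min.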
POLI inh = inhibitors of human DNA polymerase iota; Potency, µM (highest dose often 115 µM), inactives show at the top dose activity, negative = inhibition, most hits filed as inhibitors; Q9UNA4; 390,000 compounds, 1% hits; Pol iota fluorescent replication assay, 10 min; also: potency is read from the fitted curve at half-maximal effect
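Pol iota at 10 nM preincubated 15 min with compounds at room temperature; reaction started with fluorescent substrate, 50 nM final. Fluorescence read kinetically at 0 and 10 min; buffer-only wells as negative control.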
The depositor's hits bear a star; ? = inconclusive; nt = not tested or not shown; ! = a repeat was not active; [ ] = dose if it differs, or a comment. A selection: hits, their analogues and other compounds. The true share with any hit is near 2.8%. Unless noted, calls follow the shape of the dose curve; as a rule, active = well fitted curve in the direction sought with a large enough effect; inconclusive = small, poorly fitted or top-dose-only effect, or another doubt; inactive = no such curve, though single readings can be large; an effect the other way counts as inactive or inconclusive.

SMILES	PI5P4Ka inh	POLB inh	Pol kappa inh	FEN1 inh	POLH inh	POLI inh
Cc1cc(N2CCCC2)ccc1C=C(C#N)C#N	-1	-23%	6%	-1%	-30%	33%
CCCCN1C(=O)NC(=O)/C(=C/c2cnc(SC)nc2)C1=O	-85*	-2%	-9%	1%	2%	-4%
CCOc1cc(/C=C2\C(=O)NC(=O)N(CCc3ccc(F)cc3)C2=O)ccc1O	-58*	0%	-9%	?	-9%	?
COc1cccc(-c2nc3c(C#N)c[nH]n3c2NC2CCCCC2)c1OC	nt	-4%	0%	-4%	-7%	33%
O=C1CCC2(O)C3Cc4ccc(O)c5c4C2(CCN3Cc2ccoc2)C1O5 (centres undefined)	14	nt	nt	nt	28µM*	nt
CSc1ncc(/C=C2/C(=O)NC(=O)N(c3ccc(C(C)C)cc3)C2=O)cn1	?	-14%	-1%	8%	-6%	4%
CC1(C)OC(c2ccccc2)=C/C(=C/C=C2C(=O)NC(=O)NC2=O)O1	-23	14µM*	-32%	-6%	?	?
O=C1NC(=O)C(=Cc2ccc(OCCOc3ccc([N+](=O)[O-])cc3)cc2)C(=O)N1	-63*	?	-34%	?	79µM*	?
CN1C(=O)/C(=C\c2ccc(N3CCCCC3)o2)C(=O)NC1=S	-3	-13%	-3%	6%	-29%	?
CCC1OC(=O)CC(O)C(C)[C@@H](O[C@@H]2OC(C)[C@H](O[C@@H]3C[C@@](C)(O)C(O)C(C)O3)C(N(C)C)C2O)[C@H](CC=O)CC(C)C(=O)/C=C/C(C)=C/[C@@H]1COC1OC(C)C(O)C(OC)[C@@H]1OC (some centres undefined)	nt	nt	-4%[60.1 µM]	nt	nt	nt
Nc1nnc(Sc2ncccc2[N+](=O)[O-])s1	-16	-30%	-10%	1%	2%	173%
O=C1NC(=O)N(Cc2ccc(F)cc2)C(=O)/C1=C/c1cccs1	-56*	89µM*	-13%	-16%	?	?
O=C1NC(=O)N(Cc2ccccc2)C(=O)/C1=C/c1cnc(-c2ccccc2)nc1	-73*	7%	-7%	7%	-13%	28%
COCCNC(=O)N1[C@H]2CC[C@@H]1C(C(=O)OC)=C(c1ccc(OC)c(OC)c1)C2	-1	nt	3%	20%	-19%	19%
CCCCc1ccc(C(=O)O)nc1	0	5%[57.1 µM]	1%[60.1 µM]	11%	-6%	-29%
C[C@H](N)Cc1c[nH]c2ccc(OCc3cccs3)cc12	nt	nt	-11%[19.4 µM]	nt	nt	nt
C[C@H]1COC2=C1C(=O)C(=O)c1c2ccc2c1CCCC2(C)C	-52*	22µM*	?	?	35µM*	22µM*
C[N+]1(C)[C@@H]2CC[C@H]1CC(OC(=O)[C@@H](CO)c1ccccc1)C2 (some centres undefined)	-58*	28%	-2%	12%	5%	?
CN1CCN(c2ccc([N+](=O)[O-])c3no[n+]([O-])c23)CC1	-11	-24%	-15%	?	89µM*	18µM*
OC[C@@H]1O[C@H](OC2[C@@H](O)[C@@H](O)C(O)O[C@@H]2CO)[C@H](O)[C@@H](O)[C@@H]1OC1O[C@H](CO)[C@@H](O)[C@H](O)[C@@H]1O (some centres undefined)	nt	nt	12%[60.1 µM]	nt	nt	nt
COc1ccc2c(c1)c(C(=O)O)c(C)n2CC(C)C	nt	9%	-7%	9%	-6%	8%
CCCCC/C=C\C/C=C\C/C=C\C/C=C\CCCC(=O)NCc1ccoc1	nt	nt	7.9µM*	nt	nt	nt
Cc1ccc(S(=O)(=O)N(CC(=O)N/N=C\c2cccs2)c2cccc3cccnc23)cc1	-24	40µM*	-10%	-4%	?	?
CCCNC1=C(C)C(=O)C2=C(C1=O)C(COC(N)=O)[C@]1(OC)C3NC3CN21 (some centres undefined)	?	18%	45µM*	-7%	?	7.9µM*
Nc1nc(O)c(-c2ccccc2)o1	nt	nt	-3%[19.4 µM]	nt	nt	nt
SMILES	PI5P4Ka inh	POLB inh	Pol kappa inh	FEN1 inh	POLH inh	POLI inh
O=C(c1cncc(Br)c1)N1CCN(S(=O)(=O)c2ccc3ccccc3c2)CC1	1	nt	-6%	-12%	-11%	49%
CC[C@H]1C2CC3[C@@H]4N(C)c5ccccc5[C@]45C[C@@H](C2[C@H]5O)N3[C@@H]1O (some centres undefined)	nt	nt	-5%[19.4 µM]	nt	nt	nt
CCn1cc2nc(SCc3cccc(C(F)(F)F)c3)n(Cc3ccc(OC)cc3)c(=O)c2n1	nt	6%	21%	?	-12%	-9%
CCN(CC)C(=O)N[C@H]1C[C@@H]2c3cccc4[nH]cc(c34)C[C@H]2N(C)C1	-75*	1%	?	-22%	-2%	?
COc1ccc(Cn2c(=O)oc3ccccc32)cc1F	0	8%	-12%	7%	-25%	162%
Cc1ccc2c(c1)C1(CCN(CCc3nc(-c4ccccc4)oc3C)CC1)OC(=O)N2	nt	nt	3%[60.1 µM]	nt	nt	nt
CCC(C)N1C(=O)/C(=C\c2ccc(N3CCCCCC3)cc2)C(=O)NC1=S (centres undefined)	-58*	-23%	-13%	-5%	6%	87%
C[C@@H]1O[C@@H](O[C@@H]2C=C3CC[C@@H]4[C@@H](CC[C@]5(C)[C@H](c6ccc(=O)oc6)CC[C@@]45O)[C@@]3(C)CC2)[C@H](O)[C@H](O)[C@H]1O	nt	nt	-4%	-5%	nt	-9%
Oc1c(Br)c(Br)c(Br)c(Br)c1Br	-60*	nt	?	50µM*	?	?
CCN1C(=O)/C(=C\c2ccc([N+](=O)[O-])s2)C(=O)NC1=S	nt	4.5µM*	nt	nt	nt	nt
CC1COC2=C1C(=O)C(=O)c1c2ccc2c1CCCC2(C)C (centres undefined)	nt	nt	28µM*	nt	nt	nt
CC1(C)CC(=O)C(C2(O)C(=O)NC(=O)NC2=O)=C(O)C1	nt	13%	0%	-13%	4%	8.9µM*
CCOc1cc(C=C2C(=O)NC(=O)NC2=O)ccc1OS(=O)(=O)c1ccccc1	-63*	8%	-27%	-11%	-8%	-63%
COc1cc(C=C2C(=O)NC(=O)NC2=O)ccc1OS(=O)(=O)c1ccccc1[N+](=O)[O-]	-67*	20%	-14%	-24%	-19%	?
Nc1ccccc1C(=O)OC1CSC1	nt	56µM*	-2%	-3%	?	9%
Cc1c(C(=O)Nc2ccc(Br)cc2F)oc2ccc(S(=O)(=O)N3CCCCC3)cc12	nt	0%	-10%[60.1 µM]	-2%	4%	-5%
CN1/C(=C\C=C2C(=O)NC(=O)NC2=O)C(C)(C)c2ccccc21	1	11%	5%	9%	1%	19%
O=C(O)c1ccc([N+](=O)[O-])c([N+](=O)[O-])c1	-50*	nt	-13%	-7%	?	-6%
C/C=C(/C)C(=O)OC1CC[C@]2(C)C3CCC4[C@]5(O)CC(O)[C@]6(O)C(CN7CC(C)CCC7[C@]6(C)O)[C@]5(O)C[C@@]42O[C@]13O (some centres undefined)	nt	nt	-2%[60.1 µM]	nt	nt	nt
CCCCCCCCCC[n+]1cccc([C@@H]2CCCN2C)c1	nt	nt	14%[60.1 µM]	nt	nt	nt
Cc1ccc(/C=C2\C(=O)NC(=O)N(CCc3ccc(F)cc3)C2=O)s1	?	0%	-3%	-1%	-1%	112%
